High-throughput results as filed in PubChem BioAssay.
This excerpt belongs to a sample that is enriched for hits.
FBPA Giardia inh – qHTS Assay for Inhibitors of Fructose-1,6-bisphosphate Aldolase from Giardia Lamblia. A8B2U2. purified Giardia FBPA. Potency, µM (series often up to 59.6 µM), without a hit: at the highest dose activity, negative = inhibition, hits mostly inhibitors. 0.71% of 290,000 active; note: potency is the fitted concentration of half-maximal effect; % is set by controls: 0 for no effect and ±100 for the full control effect; nearly all actives have a fitted effect of over 55% in size
Target sequence (A8B2U2 whole entry, looked up): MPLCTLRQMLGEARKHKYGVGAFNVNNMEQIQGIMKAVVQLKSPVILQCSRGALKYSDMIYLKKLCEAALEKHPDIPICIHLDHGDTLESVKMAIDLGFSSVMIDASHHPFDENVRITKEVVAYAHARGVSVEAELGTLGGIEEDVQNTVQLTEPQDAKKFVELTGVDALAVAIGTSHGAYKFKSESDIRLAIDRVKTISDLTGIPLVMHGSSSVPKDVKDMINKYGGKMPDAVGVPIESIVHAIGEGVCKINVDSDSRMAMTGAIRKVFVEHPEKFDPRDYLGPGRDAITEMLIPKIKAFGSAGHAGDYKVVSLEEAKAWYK
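Giardia FBPA (40 nM reagent) was preincubated 10 min at RT with compound (up to 57.5 uM final), then substrate plus GAPDH/TPI/NAD/arsenate coupling system with diaphorase/resazurin was added; resorufin fluorescence (525/598 nm) was read after 20 min.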
Tb PYK inh – qHTS of Trypanosoma Brucei Inhibitors; pyruvate kinase (Trypanosoma brucei), Q57TT1; TbPYK enzyme, Kinase-Glo Plus ATP luminescence, 45 min; Potency, µM (doses to about 76.8 µM), without a hit: top-dose activity, negative = inhibition, usual class: inhibitors; 0.12% of 410,000 active; note: potency is the fitted concentration of half-maximal effect; % is set by controls: 0 for no effect and ±100 for the full control effect; nearly all actives have a fitted effect of over 50% in size
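Screened from lowest to highest concentration, compounds were pinned into TbPYK/substrate mixtures, and ADP (130 uM final) was added. Plates sat at room temperature for 45 min prior to Kinase-Glo Plus detection by luminescence.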
LmPK inh – qHTS Assay for Inhibitors of Leishmania Mexicana Pyruvate Kinase (LmPK); 0.37% of 290,000 active; Potency, µM (series often up to 57.5 µM), inactives show at the highest dose activity change, negative = inhibition, actives largely listed as inhibitors; purified LmPK, Kinase-Glo ATP luminescence, 1 h; AID 1721, 2009; Q27686; note: potency is the fitted concentration of half-maximal effect; % is set by controls: 0 for no effect and ±100 for the full control effect
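ATP generated from ADP (0.1 mM) and PEP (0.5 mM) by 0.1 nM LmPK over 1 h at room temperature (pH 7.2 imidazole buffer) was detected by coupled luciferase luminescence. Values were normalized to uninhibited and no-enzyme wells.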
Shiga inhibitor – A qHTS for Small Molecule Inhibitors of Shiga Toxin. 9.2% of 290,000 active. inhibition, % at 38.7 µM. Vero cells, Shiga toxin protein synthesis inhibition reporter; in the data active = inhibition mostly above about 28%, no sharp cut-off; inactive = mostly below about 43%; note: 0% is about no effect
Cycloheximide cs – Cycloheximide Counterscreen for Small Molecule Inhibitors of Shiga Toxin; cell reporter, cycloheximide protein synthesis inhibition counterscreen; max response, %; 12% of 300,000 active; AID 2314, 2010; in the data active = max response mostly above about 13%, no sharp cut-off; inactive = mostly below about 14%; note: read at 38.3 µM for the half of the compounds with a filed dose; 0% is about no effect
Sm TGR block – qHTS Assay for the Inhibitors of Schistosoma Mansoni Peroxiredoxins. Schistosoma mansoni thioredoxin glutathione reductase (TGR), Q962Y6. purified TGR, DTNB reduction, TNB absorbance 405 nm. Potency, µM (titrated, usually from 114 µM), for inactives: at the highest dose activity change, negative = inhibition, most hits filed as inhibitors. 3% of 360,000 active; note: potency is the fitted concentration of half-maximal effect; % is set by controls: 0 for no effect and ±100 for the full control effect; nearly all actives have a fitted effect of over 60% in size
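TGR 20 nM + NADPH 100 uM (dispensed conc.), cpd preinc 15 min RT; start with NADPH (500 uM addition) then DTNB (15 mM addition). Kinetic TNB absorbance, 405 nm filter. Four-parameter Hill fit across titration.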
* marks the source's active call; other numbers are inactive results; ? = inconclusive; / = not tested or not shown; + = active, no number; [ ] = another dose, or the depositor's remark. Unless noted, calls come from the whole dose curve; as a rule, active = well fitted curve in the direction sought with a large enough effect; inconclusive = small, poorly fitted or top-dose-only effect, or another doubt; inactive = no such curve, though single readings can be large; an effect the other way counts as inactive or inconclusive.

SMILES	FBPA Giardia inh	Tb PYK inh	LmPK inh	Shiga inhibitor	Cycloheximide cs	Sm TGR block
Cc1ccc(S(=O)(=O)N/N=C\c2ccc(C)o2)cc1	0%	6%	1%	-1	-2	35µM*
CC(Sc1ccccn1)C(=O)Nc1ccccc1 (stereo not given)	-3%	-11%	5%	76*	40*	0%
Cc1ccccc1NC(=O)CSc1nc2nccnc2c(=O)n1CCc1c[nH]c2ccccc12	/	15%	/	/	/	-4%
O=C(O)c1ccc(Nc2cc(Cl)c3nonc3c2[N+](=O)[O-])cc1	-13%	-5%	2%	-9	10	0.32µM*
CC1CCN(S(=O)(=O)c2cn(CC(=O)Nc3ccc(F)c(Cl)c3)c(=O)c3ccccc23)CC1	/	-8%	/	/	/	40%
O=C(Nc1ccc2oc(-c3ccccc3F)nc2c1)c1cncc(Br)c1	-1%	0%	1%	42*	25*	-11%
Cc1cc(C)c2c(=O)[nH][nH]c2n1	/	-21%	/	/	/	/
FC(F)(F)c1ccc(C2[C@H]3CN(Cc4ccc(-c5ccccc5)cc4)[C@H](c4ccccc4)C34CC2(c2ccccc2)C4)cc1 (stereo not given in full)	1%	4%	-1%	-3	-1	50µM*
Cc1oc2cc(O)ccc2c(=O)c1Oc1ccc(F)cc1	-5%	5%	3%	-5	13	-3%
CCCOC(=O)CSc1nnc(-c2ccccc2)o1	/	3%	/	/	/	18%
O=C(c1ccco1)N1CCN(c2c([N+](=O)[O-])nn(-c3cccc(Cl)c3)[n+]2[O-])CC1	-19%	4%	12%	22	14*	-16%
CC(C)OC(=O)CSc1nc(N)c(C#N)cc1C#N	-2%	-3%	1%	42*	27*	6%
CC1(C)Cc2c(cnn2-c2cccc(F)c2)C(NC(=O)C2CCOCC2)C1 (stereo not given)	/	-9%	2%	18	9	1%
CN1CCN(/C=N/c2sc3c(c2C#N)CCCCC3)CC1	1%	-4%	0%	89*	46*	-8%
Cc1cc(C)n(C(C)CC(=O)Nc2ccc(-c3ccno3)cc2)n1 (stereo not given)	-7%	6%	2%	2	21	5%
Cc1ccsc1/C=C/C(=O)O	8%	1%	-7%	8	1	6%
COC(=O)c1cccc(NC(=S)Nc2ccc(Cl)c(Cl)c2)c1	-18%	1%	3%	10	-1	22µM*
Cc1cc(NC(=O)CSc2nc3ccsc3c(=O)n2NC(=O)c2ccccc2)no1	10%	-5%	-1%	37*	36*	-7%
Cc1ccc(CNC(=O)CN2C(=O)COc3ccc(S(=O)(=O)N4CCCCC4)cc32)o1	4%	-2%	6%	10	9	25µM*
COc1c(O)cc2c(c1O)C1OC(CO)C(O)[C@H](O)[C@H]1OC2=O (stereo not given in full)	2%	/	/	/	/	/
COc1cc(OC)cc(C(=O)N2CC(=O)Nc3ccc(Cl)cc3C2c2ccccc2)c1 (stereo not given)	/	-9%	/	/	/	5%
O=C(COC(=O)CCc1c[nH]c2ccccc12)Nc1ccccc1	/	-1%	/	/	/	1%
O=C(CN(Cc1ccco1)C(=O)c1ccc([N+](=O)[O-])cc1)Nc1ccccc1C(F)(F)F	/	-8%	/	/	/	20µM*
Cc1ccc(C(=O)Nc2ccc(NC(=O)c3ccco3)c(C)c2)cc1	1%	-1%	3%	49*	31*	-13%
CCC(CC)C(=O)N1c2ccc(F)cc2CCC1C (stereo not given)	5%	3%	-2%	2	2	0%
SMILES	FBPA Giardia inh	Tb PYK inh	LmPK inh	Shiga inhibitor	Cycloheximide cs	Sm TGR block
CN(C)c1ccc(CNC(=O)c2cccn2-c2nnc(N3CCCCC3)s2)cc1	/	-10%	/	/	/	-12%
CCC(=O)N1c2nc(C(C)C)nn2C2(CCCCC2)[C@@H]2CCCC[C@@H]21	/	7%	/	/	/	7%
N#Cc1ccc(Cl)cc1NC(=O)COC(=O)c1ccc2c(c1)OCCO2	-3%	4%	5%	15	8	-7%
COc1cccc2c1cc1c(=O)n(CC(=O)N3CCN(c4cccc(C)c4)C(C)C3)nc(C)n12 (stereo not given)	/	3%	/	/	/	4%
Cc1cc(C)cc(NC(=O)C(=O)NCC(c2ccc3c(c2)OCO3)N2CCN(C)CC2)c1 (stereo not given)	/	1%	/	/	/	1%
Cc1ccccc1C(=O)Nc1ccnn1C1CCN(C(=O)c2cnsn2)CC1	-12%	0%	1%	1	11	-27%
COc1cccc(C(=O)NCC(=O)N/N=C/c2ccc3c(c2)OCO3)c1	1%	-2%	-2%	83*	44*	-7%
O=C(Nc1cccc(S(=O)(=O)N2CCCCC2)c1)c1ccccn1	-12%	2%	-3%	26	27*	4%
Cc1cc(NC(=O)COc2cccc3cccnc23)no1	?	/	-2%	+	33*	?
Fc1ccccc1Cn1nnc(-c2ccc3c(c2)OCO3)n1	3%	1%	-4%	88*	43*	-19%
O=S(=O)(Nc1cccc2cccnc12)c1ccccc1	18µM*	-8%	-1%	11	19	2%
O=C(N/N=C/c1cccc([N+](=O)[O-])c1)c1cc(-c2ccc3c(c2)OCO3)n[nH]1	3%	4%	-1%	-15	3	8%
COCCNc1c(-c2cc3ccc(C)c(C)c3[nH]c2=O)nc2ccccn12	0%	-2%	5%	63*	42*	16%
Cc1ccc(S(=O)(=O)c2[nH]c(-c3ccccc3)nc2SCC(N)=O)cc1	/	-4%	/	/	/	-13%
O=C1CC(SCc2nc3ccccc3[nH]2)C(=O)N1c1ccc(Cl)cc1 (stereo not given)	-17%	-7%	-1%	-15	2	25µM*
c1ccc(-c2csc(N3CCSCC3)n2)cc1	-2%	?	-1%	90*	44*	5%
Cc1nn(Cc2ccccc2Cl)c(Cl)c1C(=O)NCCc1ccccc1	2%	6%	1%	100*	47*	-10%
COc1ccc(CCN2CC(C(=O)NCc3nc(C)c(C)s3)CCC2=O)cc1 (stereo not given)	1%	4%	-3%	-4	-2	5%
CCc1ccccc1NC(=O)Cn1nc(C)c2nn(-c3ccc(Cl)cc3)c(C)c2c1=O	/	2%	/	/	/	1%
CCCCCCCCCCOc1cc(OCCCCCCCCCC)cc(N(CC(=O)O)CC(=O)O)c1	-4%	/	/	20	-6	/
COc1cc(C)ccc1OCc1cc(C(=O)N(C)CCCN2CCOCC2)no1	-7%	-11%	0%	96*	55*	-22%
